Consider 94 compounds from PubChem BioAssay AID1527 (The Scripps Research Institute Molecular Screening Center, 2009).

In all, about 290,000 compounds went through this assay and about 2,600 (0.9%) were called active.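 The calls were made as follows: active = inhibition above the mean of all tested compounds plus 3 SD, cutoff set per screening run (cut at about 7.5% in these data); inactive = the rest.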 This excerpt belongs to a sample that is enriched for actives.

The subject of the test is VIM-2 metallo-beta-lactamase (Pseudomonas aeruginosa). The test can be described thus: inhibition of VIM-2 nitrocefin hydrolysis – biochemical, epi-absorbance readout, Pseudomonas aeruginosa enzyme, primary screen (AID 1527).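 Also: red hydrolysis product quenches plate fluorescence so inhibitors raise well fluorescence; 0% = enzyme with DMSO and 100% = DMSO without enzyme.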 Particulars: purified VIM-2, nitrocefin hydrolysis, epi-absorbance fluorescence; at 5.6 µM; stronger effect = higher value.
The inhibition is the change of the read-out against control, counted positive when it falls. Turning to `Cc1cc(=O)oc2c(C)c(OCC(=O)NCCc3ccc(S(N)(=O)=O)cc3)ccc12`, the inhibition was 10.4% (active).
The same measure for `CC(C)[C@H](NC(=O)N1CC(=O)Nc2ccccc21)C(=O)N[C@@H](Cc1c[nH]c2ccccc12)C(=O)O`: -2.42% (inactive); for `CCCc1nn2c(=O)cc(CSCC(=O)Nc3cccc(C)c3)nc2s1`: 0.24% (inactive).
In the case of `O=C(CCC(=O)N/N=C/c1ccc(Br)o1)N/N=C/c1ccc(Br)o1` it was -1.34% (inactive).
In the case of `O=C1CC(C(F)(F)C(F)(F)C(F)(F)C(F)(F)F)=Nc2ccccc2N1`, the inhibition was -4.82% (inactive).
The same measure for `CCOc1ccc(NC(=O)CN2CCN(CC(=O)Nc3ccc(OC)cc3)CC2)cc1`: 0.38% (inactive); for `COc1cccc(NC(=O)c2cc(S(=O)(=O)N3CCc4ccccc43)cn2C)c1`: -2.53% (inactive).
Regarding `COc1ccccc1OCCCC(=O)Nc1ccc2c(c1)OCCO2`, the inhibition was -2.36% (inactive).
In the case of `CN1CCN(c2ccc(NC(=O)COc3ccc(Cl)cc3Cl)cc2)CC1` it was 11.7% (active); in that of `Cc1nc2sc(C(=O)c3ccccc3)c(N)c2c2c1CCCC2`, 2.15% (inactive).
As for `CN1CCN(C(=O)CCc2ncc(C(F)(F)F)cc2Cl)CC1`, the inhibition is 7.72% (active).
The same measure for `Cc1cc(OCCCN2CCN(Cc3ccccc3)CC2)ccc1[N+](=O)[O-]`: 8.13% (active); for `CN(C)CCNc1ccc(-c2n[nH]c(=O)c3ccccc23)cc1[N+](=O)[O-]`: 78.8% (active).
In the case of `CCOC(=O)C1(Cc2ccccc2C)CCCN(C(=O)CN2C(=O)CSC2=O)C1` (centres undefined) it was -2.37% (inactive); in that of `O=C(NCCCN1CCOCC1)c1ccccc1NS(=O)(=O)c1ccc(Br)cc1`, -2.82% (inactive).
The same measure for `Cc1cc(NC(C)C)n2c(nc3ccccc32)c1C#N`: 6.91% (inactive); for `CCS(=O)(=O)N1CCC(N2CCN(c3ccccc3)CC2)CC1`: -1.31% (inactive).
Take `O=C1c2ccccc2C(=O)c2c1cccc2N1CCN(CCO)CC1`: the inhibition is 8.84% (active).
In the case of `COc1ccc(C)cc1S(=O)(=O)N(CC(=O)Nc1cccc([N+](=O)[O-])c1)c1ccc(C)cc1` it was -0.96% (inactive).
As for `Cc1c2cnn(CC(=O)NCc3ccccn3)c(=O)c2c(C)n1Cc1ccc(Cl)cc1`, the inhibition is -1.23% (inactive).
As to `Cc1ccc(S(=O)(=O)c2nc(-c3cccs3)oc2NCc2cccnc2)cc1`, the inhibition was -1.14% (inactive).
With `CC(C)(C)CC(=O)Nc1nnc(SCC(=O)NCc2cccs2)s1`, the inhibition was 20.2% (active).
In the case of `COc1ccc(Br)cc1CN1CCN(C(=O)c2cccc(OC)c2OC)CC1` it was -0.04% (inactive).
The same measure for `CN(C)CCCn1c(=O)n(Cc2ccccc2)c(=O)c2c3c(sc21)CCCCC3`: -0.19% (inactive); for `O=C(Nc1nc2ccccc2s1)c1ccc2c(c1)OCO2`: -3.05% (inactive); for `Cc1cc([N+](=O)[O-])c(-c2ccc(/C=N/n3cnnc3)o2)cc1Cl`: 40.1% (active).
In the case of `O=C(NNS(=O)(=O)c1ccccc1)c1cnn(-c2ccc(Cl)cc2)c1C(F)(F)F` it was -0.91% (inactive); in that of `COc1ccc(CC(=O)N/N=C(\C)c2ccccn2)cc1`, -3.47% (inactive).
`COc1cccc(C(=O)OCc2cc(=O)oc3c(C)c(C)ccc23)c1OC`: the inhibition is 8.21% (active).
`CC(=O)Nc1ccc(Nc2c3ccccc3nc3ccccc23)cc1`: the inhibition was 9.49% (active).
In the case of `CN(C)c1ccnc2sc(C(=O)c3ccccc3)c(N)c12` it was -2.05% (inactive); in that of `c1ccc(-c2nccc(-c3ccc(-n4cnc5ccccc54)cc3)n2)nc1`, 59.9% (active).
In the case of `Cc1ccccc1C(CC(=O)c1cccs1)C(C#N)C#N` (centres undefined) it was -2.96% (inactive).
The same measure for `CCCc1cc(=O)oc2cc(OCC(=O)Nc3ccc(CN4CCOCC4)cc3)c(Cl)cc12`: 0.28% (inactive).
Take `Cc1cc(=O)oc2c(C)c(OC(C)C(=O)NC3CCN(Cc4ccccc4)CC3)ccc12` (centres undefined): the inhibition was 2.37% (inactive).
The same measure for `Brc1cc(/C=N/n2cnnc2)oc1Br`: -2.87% (inactive); for `N=c1oc2ccccc2cc1C(=O)NCc1ccccc1`: -0.7% (inactive); for `CCCCNC(=S)NNC(=O)c1cc(C)on1`: 9.24% (active).
In the case of `Cc1noc(C)c1CSCC(=O)N(CCC(C)C)c1c(N)n(Cc2ccccc2)c(=O)[nH]c1=O` it was -3.06% (inactive); in that of `CCN(CC)CCCNC(=O)c1cc(-c2cccc(Cl)c2)on1`, -2.99% (inactive); in that of `COc1ccc(-c2cc(C(=O)N(C)Cc3ccc(OC)c(OC)c3OC)c3ccccc3n2)cc1OC`, -3.53% (inactive).
The same measure for `Cn1c(=O)c2c(nc(N3CCOCC3)n2CCNC2=NCCC2)n(C)c1=O`: 16% (active); for `CN(Cc1ccco1)S(=O)(=O)c1nnc(NC(=O)c2ccccc2)s1`: -2.48% (inactive); for `CC1CC(NC(=O)/C(C#N)=C/c2ccc[nH]2)CC(C)(C)C1` (centres undefined): -3.17% (inactive).
As to `O=C(NCCOc1ccccc1F)Nc1ccc(Br)cc1`, the inhibition is -1.38% (inactive).
As to `CCc1ccc(C2N3CC4([N+](=O)[O-])CN2CC([N+](=O)[O-])(C3)C4(C)C)cc1` (centres undefined), the inhibition was -3.1% (inactive).
The same measure for `CCC(c1nnnn1C(C)(C)C)N(Cc1cc2cccc(C)c2n2nnnc12)C1CCCC1` (centres undefined): -3.3% (inactive); for `O=C(CCCCCn1c(=S)[nH]c2cc3c(cc2c1=O)OCO3)N1CCN(c2ccc(F)cc2)CC1`: -4.83% (inactive).
The same measure for `CCNC(=O)c1c(O)c2cccc3c2n(c1=O)CC3`: 1.77% (inactive); for `CC(Nc1nc(N2CCCC2)nc2ccccc12)c1ccccc1` (centres undefined): 10.3% (active); for `Cc1cccc(NC(=S)NC(=O)c2ccc(Br)o2)c1`: -1.38% (inactive).
In the case of `Cc1cc(OCC(=O)Nc2c(C)n(C)n(-c3ccccc3)c2=O)ccc1[N+](=O)[O-]` it was -4.47% (inactive); in that of `CC(=O)NC(CC(=O)Nc1cccc(S(=O)(=O)N2CCCC2)c1)c1ccccc1` (centres undefined), -3.12% (inactive); in that of `Cc1ccc(NC(=O)CSc2cccc3cccnc23)c(C)c1`, -0.55% (inactive).
Turning to `COc1ccc(C(C(=O)NC2CCCCC2)N(C(=O)c2snc(C(N)=O)c2N)c2ccccc2OC)cc1` (centres undefined), the inhibition is -3.87% (inactive).
As for `CCCCN(C)CCCNC(=O)c1cc(-c2cccs2)nc2ccccc12`, the inhibition is -1.4% (inactive).
For the compound `O=C(COc1ccccc1[N+](=O)[O-])NC1CC1`, the inhibition is -2.67% (inactive).
In the case of `C=CCOCCN(C)C1=NS(=O)(=O)c2ccccc21` it was -0.19% (inactive); in that of `CCC(=C/c1sc2ccc3ccccc3c2[n+]1C)/C=C1\Sc2ccc3ccccc3c2N1C`, 18.2% (active); in that of `Cc1c(C)c2c(OCC(=O)NCCCO)cc3c(c2oc1=O)CCC(C)(C)O3`, 1.34% (inactive).
In the case of `COc1ccc(/C=N/S(=O)(=O)c2ccccc2)cc1OC` it was 2.08% (inactive); in that of `Cc1occc(=O)c1OCc1ccc(F)cc1`, -1.42% (inactive).
The same measure for `C=CCn1c(-c2sc(-c3ccccc3)nc2C)n[nH]c1=S`: -5.93% (inactive); for `Cc1ccc2cc(/C=N/NC(=O)[C@@H]3CCCN3)c(Cl)nc2c1`: 10.3% (active).
As to `COc1cc(C)cc(CN2CCC(Cc3ccccc3)CC2)c1O`, the inhibition was -1.32% (inactive).
The same measure for `Cc1ccc(C)c(CN2CCC(CNC(=O)Nc3ccc(C)c(F)c3)CC2)c1`: -1.95% (inactive); for `CCN(CC)C(=O)CSC(Nc1cccc(F)c1)=C(C#N)C#N`: -4.85% (inactive).
In the case of `CCN(CC)CCN1C(=O)C2C(C(=O)Nc3ccc(Br)cc3)C3C=CC2(O3)C1C(=O)NC1CCCCC1` (centres undefined) it was -0.9% (inactive); in that of `CSc1nc2ccccc2c(=O)n1Cc1ccc(F)cc1`, -1.75% (inactive).
In the case of `CS(=O)(=O)N1CCCC(C(=O)Nc2ccccc2C(F)(F)F)C1` (centres undefined), the inhibition was -0.2% (inactive).
The same measure for `NS(=O)(=O)c1ccc(N=Nc2c(O)[nH]c3ccc(Br)cc23)cc1`: -2.22% (inactive).
The same measure for `Cc1ccc(Oc2nc3ccccc3n3c(C)nnc23)cc1`: 0.26% (inactive); for `CCn1c(SCc2cccc(C(=O)O)c2)nnc1-c1ccc(Cl)cc1`: -1.15% (inactive); for `O=c1[nH]c(-c2ccccc2)c(-c2ccccc2)[nH]1`: 13.9% (active).
The same measure for `CCOC(=O)C1(Cc2ccccc2C)CCCN(S(C)(=O)=O)C1` (centres undefined): 2.72% (inactive).
As to `CCn1cc(C(=O)NCCO)c(=O)c2cc(F)c(N3CCN(C)CC3)cc21`, the inhibition was 1.17% (inactive).
With `Cc1cc2c(cc1C)[n+](C)cn2CC(O)COCC1CC=CCC1` (centres undefined), the inhibition is -3.17% (inactive).
Regarding `CCN(CC)c1ccc2cc(C(N)=O)/c(=N\NC(=O)c3ccncc3)oc2c1`, the inhibition is 17.2% (active).
In the case of `Cn1c(=O)cc(OCCCC(=O)N2CCN(c3ccccn3)CC2)c2ccccc21` it was -0.05% (inactive).
Consider `Cn1c(-c2sccc2OCc2cccc(C(F)(F)F)c2)n[nH]c1=S`, for which the inhibition was 27% (active).
The same measure for `Oc1ccc(-c2cccc(-c3ccc(O)cc3)c2)cc1`: -2.2% (inactive).
For `C/C(=N\NC(=O)C1(C)CC1(Br)Br)c1ccc(C)cc1C` (centres undefined), the inhibition was -0.97% (inactive).
In the case of `Cc1cccn2c(=O)c3cc(C(=O)NCCN4CCOCC4)c(=N)n(Cc4cccnc4)c3nc12` it was 4.67% (inactive).
Consider `Cc1nn(-c2cc(Cl)ccc2N)c(=O)c2ccccc12`, for which the inhibition is -2.2% (inactive).
The same measure for `COc1cc(S(=O)(=O)N(Cc2cccs2)C2CC2)ccc1-n1cnnn1`: -1.52% (inactive); for `Cc1nnc(SCC(=O)NCc2cccs2)[nH]c1=O`: -0.38% (inactive).
In the case of `CCn1c(Cc2ccc(OC)cc2)nnc1SCC(=O)Nc1ccc(N2CCOCC2)cc1` it was -1.86% (inactive).
For the compound `CCC(C(=O)NC1CCCCC1)N(C(=O)c1snc(C(N)=O)c1N)c1ccc(OC)cc1OC` (centres undefined), the inhibition was -1.99% (inactive).
With `Cc1cc2nc3c(=O)n(Cc4ccccc4)c(=O)[nH]c3nc2cc1N`, the inhibition is 13.2% (active).
In the case of `COc1ccc(/C=N/N(C)C2=NS(=O)(=O)c3ccccc32)cc1OC` it was 18.5% (active); in that of `Cc1cc(C)c([N+](=O)[O-])cc1-c1ccc(/C=N/NC(=O)c2nonc2N)o1`, -3.27% (inactive).
Turning to `CCC(=O)NCc1cc(-c2nn(C)c(=O)c3ccccc23)ccc1OC`, the inhibition is 1.81% (inactive).
In the case of `COCCCNC(NC(=O)c1ccc(C)cc1)C(Cl)(Cl)Cl` (centres undefined) it was -1.71% (inactive); in that of `Cc1ccc(Nc2c3c(nc4ccccc24)CCC3)cc1`, 5.26% (inactive).
